PubChem BioAssay (Tox21)
Values joined by “and” are separate entries in the source; they are usually repeats but may differ in a detail not shown here. Equal entries are not always repeated. Records with an inconclusive call do not appear. A call without a number means that no potency is given here. Some structures have more than one record in an assay (separate samples or runs), and their calls can disagree. Active and inactive are the calls of the source. Unless noted, the call rests on the fitted dose curve; in most records, active means well fitted curve in the direction sought with a large enough effect in the repeat runs; inconclusive means weak or mixed curves; inactive means no such curve, though single readings can be large; an effect the other way counts as inactive or inconclusive.

Assays:
[1] = qHTS assay to identify small molecule agonists of the hypoxia (HIF-1) signaling pathway - cell viability counter screen (AID 1224844; calls by dose curve; further: nearly all actives have a fitted effect of over 50% in size)
Procedure, shortened: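 HRE-bla ME-180 cells, 2,000/well in 0.5% dialyzed FBS medium, treated 17 h at 37C with compounds. Viability read in the same wells as the bla reporter, by CellTiter-Glo luminescence after 30 min at room temperature.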

[2] = qHTS assay to identify small molecule agonists of H2AX (AID 1224845; active means well fitted activation curve with a large enough effect in the signal ratio in the repeat runs, not every such curve was filed as active; the % refers to the signal ratio)
Procedure, shortened: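 Wild-type CHO-K1 cells plated overnight, then exposed 3 hr at 37C to compounds at 15 concentrations (0.76% DMSO). Lysed, then HTRF anti-pH2AX(S139)-cryptate/anti-H2AX-d2 detection after 24 hr at room temperature; emissions 665 and 620 nm.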

[3] = qHTS assay to identify small molecule agonists of the hypoxia (HIF-1) signaling pathway (AID 1224846; active means well fitted activation curve with a large enough effect in the signal ratio in the repeat runs, not every such curve was filed as active; the % refers to the signal ratio)
Procedure, shortened: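 HRE-bla ME-180 beta-lactamase reporter cells in medium with 0.5% dialyzed FBS, pre-incubated 5 h then exposed to compounds 17 h at 37C, 5% CO2; reporter induction read with CCF4-AM FRET substrate.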

[4] = qHTS assay to identify small molecule agonists of H2AX - cell viability counter screen (AID 1224847; calls by dose curve; further: top concentration of the series differs between compounds; nearly all actives have a fitted effect of over 30% in size)
Procedure, shortened: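 Counter-screen for viability: CellTiter-Glo ATP luminescence read after 3 h compound treatment (15-point titration, 0.76% DMSO final) of CHO-K1 cells at 37C, with 30 min room-temperature reagent incubation.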

[5] = qHTS RealTime-Glo MT Cell Viability Assay in HepG2 cells - 24 hour (AID 1224867); further: nearly all actives have a fitted effect of over 50% in size
Procedure, shortened: (§1)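 Luminescence read-out: viable HepG2 cells reduce a prosubstrate to a NanoLuc substrate, giving a signal proportional to live cell number. Reads taken at 0, 8, 16, 24, 32 and 40 h of compound exposure at 37 C.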

[6] = qHTS RealTime-Glo MT Cell Viability Assay in HEK293 cells - 32 hour (AID 1224868); further: nearly all actives have a fitted effect of over 50% in size; further: potency means the concentration at half of the fitted maximal effect
Procedure, shortened: (§2)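 Nonlytic real-time viability readout: viable cells convert prosubstrate to NanoLuc substrate, giving luminescence proportional to live cell number. HEK293, 600 cells/well, compound added after 5 h, continuous culture at 37 C.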

[7] = A CellTox Green Cytotoxicity Assay to monitor cytotoxicity in HEK293 cells - 0 hour (AID 1224869); further: nearly all actives have a fitted effect of over 50% in size
Procedure, shortened: (§3)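 HEK293 cells, 600/well, were preincubated 5 hours and then exposed to compounds at 37 C for up to 40 hours. A cell-impermeant cyanine dye staining dead-cell DNA was read by fluorescence at 0, 8, 16, 24, 32 and 40 h time points.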

[8] = qHTS RealTime-Glo MT Cell Viability Assay in HepG2 cells - 40 hour (AID 1224870); further: nearly all actives have a fitted effect of over 50% in size
Procedure, shortened: (§4)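 HepG2 cells mixed with RealTime-Glo MT reagents (NanoLuc plus cell-permeant prosubstrate) were seeded at 600 cells/well, incubated 5 h at 37 C/5% CO2, then pinned with compounds in DMSO; nonlytic luminescence tracked viability during 40 h treatment.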

[9] = A CellTox Green Cytotoxicity Assay to monitor cytotoxicity in HEK293 cells - 40 hour (AID 1224871); further: nearly all actives have a fitted effect of over 45% in size; further: potency means the concentration at half of the fitted maximal effect
Procedure, shortened: as §3

[10] = qHTS RealTime-Glo MT Cell Viability Assay in HEK293 cells - 16 hour (AID 1224872)
Procedure, shortened: as §2

[11] = qHTS RealTime-Glo MT Cell Viability Assay in HepG2 cells - 8 hour (AID 1224873); further: nearly all actives have a fitted effect of over 55% in size
Procedure, shortened: as §4

[12] = qHTS RealTime-Glo MT Cell Viability Assay in HEK293 cells - 40 hour (AID 1224874); details: RealTime-Glo luminescence; max response: stronger effect = lower value; further: nearly all actives have a fitted effect of over 50% in size; further: potency means the concentration at half of the fitted maximal effect
Procedure, shortened: (§5)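 600 cells/well were plated with the nonlytic NanoLuc/prosubstrate reagent, pre-incubated 5 h, then given 23 nL of compound in DMSO. Incubation at 37 C for 40 h, with luminescence from viable-cell-reduced substrate read repeatedly from 0 h.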

[13] = A CellTox Green Cytotoxicity Assay to monitor cytotoxicity in HEK293 cells - 24 hour (AID 1224875); further: series mostly up to about 77 µM; nearly all actives have a fitted effect of over 45% in size
Procedure, shortened: as §3

[14] = A CellTox Green Cytotoxicity Assay to monitor cytotoxicity in HepG2 cells - 16 hour (AID 1224876); further: nearly all actives have a fitted effect of over 45% in size
Procedure, shortened: (§6)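 HepG2 cells, 600/well, preincubated 5 h with CellTox Green dye, then exposed to Tox21 compounds in DMSO at 37 C for up to 40 h. Dead-cell DNA fluorescence read at the indicated time point.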

[15] = qHTS RealTime-Glo MT Cell Viability Assay in HepG2 cells - 32 hour (AID 1224877); further: nearly all actives have a fitted effect of over 55% in size
Procedure, shortened: as §1

[16] = A CellTox Green Cytotoxicity Assay to monitor cytotoxicity in HepG2 cells - 24 hour (AID 1224878); further: nearly all actives have a fitted effect of over 45% in size
Procedure, shortened: as §6

[17] = A CellTox Green Cytotoxicity Assay to monitor cytotoxicity in HepG2 cells - 40 hour (AID 1224879); further: nearly all actives have a fitted effect of over 40% in size
Procedure, shortened: as §6

[18] = qHTS RealTime-Glo MT Cell Viability Assay in HEK293 cells - 0 hour (AID 1224880)
Procedure, shortened: as §5

[19] = molecular target: Thyrotropin receptor (Homo sapiens) (UniProt P16473); test: qHTS assay to identify small molecule agonists of the thyroid stimulating hormone receptor (TSHR) signaling pathway (AID 1224843; calls by dose curve; further: nearly all actives have a fitted effect of over 45% in size)
Chain of Thyrotropin receptor (Homo sapiens) (P16473 whole entry, looked up): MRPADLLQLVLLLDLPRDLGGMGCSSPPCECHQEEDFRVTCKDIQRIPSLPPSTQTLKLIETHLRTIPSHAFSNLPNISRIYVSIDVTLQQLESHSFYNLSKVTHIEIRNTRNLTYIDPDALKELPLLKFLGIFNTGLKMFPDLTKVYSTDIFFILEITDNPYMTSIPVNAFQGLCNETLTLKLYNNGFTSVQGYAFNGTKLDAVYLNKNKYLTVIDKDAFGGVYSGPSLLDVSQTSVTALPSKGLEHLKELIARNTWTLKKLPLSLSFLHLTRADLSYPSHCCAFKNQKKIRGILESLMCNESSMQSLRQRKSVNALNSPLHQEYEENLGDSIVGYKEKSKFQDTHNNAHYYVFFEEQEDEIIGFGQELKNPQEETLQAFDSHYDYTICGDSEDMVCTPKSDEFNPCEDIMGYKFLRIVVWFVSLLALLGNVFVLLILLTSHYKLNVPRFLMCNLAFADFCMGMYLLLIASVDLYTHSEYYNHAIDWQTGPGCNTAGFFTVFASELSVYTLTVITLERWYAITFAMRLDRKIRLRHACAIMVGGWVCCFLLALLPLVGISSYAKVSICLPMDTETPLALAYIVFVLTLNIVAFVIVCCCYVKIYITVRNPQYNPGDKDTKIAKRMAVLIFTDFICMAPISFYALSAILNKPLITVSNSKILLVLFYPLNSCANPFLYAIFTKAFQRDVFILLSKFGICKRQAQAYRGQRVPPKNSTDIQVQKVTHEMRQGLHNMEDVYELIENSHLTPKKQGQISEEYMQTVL
Procedure, shortened: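 Cell line HEK293 with TSHR; density 800/well. Exposure 30 min RT. Readout HTRF cAMP (cAMP-d2/anti-cAMP-cryptate), 1 h RT before reading.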

[20] = qHTS assay to identify small molecule antagonists of the estrogen related receptor (ERR) signaling pathway from Tox21 library (AID 1224848); further: nearly all actives have a fitted effect of over 50% in size
Procedure, shortened: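 Screening used an ERR reporter line supplied by NTP, exposed for 18 h at 37 C to library compounds delivered in DMSO. Signal was luciferase luminescence developed with ONE-Glo at room temperature for 30 min.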

## CNC(=S)N(C)C
[1]
  outcome: inactive
[2]
  outcome: inactive
[3]
  outcome: inactive
[4]
  outcome: inactive
[5]
  Potency: inactive
[6]
  Potency: inactive and 11.6 µM (active)
[7]
  outcome: inactive
[8]
  outcome: inactive
[9]
  Potency: inactive
[10]
  Potency: inactive
[11]
  Potency: inactive
[12]
  Potency: 11.6 µM (active)
  max response: 3.02% (inactive)
[13]
  Potency: inactive
[14]
  outcome: inactive
[15]
  outcome: inactive
[16]
  Potency: inactive
[17]
  Potency: inactive
[18]
  outcome: inactive

## CCOC(=O)c1ccc(N)cc1
[19]
  outcome: inactive
[1]
  outcome: inactive
[2]
  outcome: inactive
[4]
  outcome: inactive
[5]
  Potency: inactive
[6]
  Potency: inactive
[7]
  outcome: inactive
[8]
  outcome: inactive
[9]
  Potency: inactive
[10]
  Potency: inactive
[11]
  Potency: inactive
[12]
  max response: -17.4% (inactive)
[13]
  Potency: inactive
[14]
  outcome: inactive
[15]
  outcome: inactive
[16]
  Potency: inactive
[17]
  Potency: inactive
[18]
  outcome: inactive

## NC(=S)NNC(N)=S
[19]
  outcome: inactive
[1]
  outcome: inactive
[2]
  outcome: inactive
[3]
  outcome: inactive
[4]
  outcome: inactive
[5]
  Potency: inactive
[6]
  Potency: inactive
[7]
  outcome: inactive
[8]
  outcome: inactive
[9]
  Potency: inactive
[10]
  Potency: inactive
[11]
  Potency: inactive
[12]
  max response: 7.65% (inactive) and -11.1% (inactive)
[13]
  Potency: inactive
[14]
  outcome: inactive
[15]
  outcome: inactive
[16]
  Potency: inactive
[17]
  Potency: inactive
[18]
  outcome: inactive

## c1ccc(Oc2ccccc2)cc1
[19]
  outcome: inactive
[1]
  outcome: inactive
[2]
  outcome: inactive
[3]
  outcome: inactive
[4]
  outcome: inactive
[5]
  Potency: inactive
[6]
  Potency: inactive
[7]
  outcome: inactive
[8]
  outcome: inactive
[9]
  Potency: 50.5 µM (active)
[10]
  Potency: inactive
[11]
  Potency: inactive
[12]
  max response: -2.3% (inactive) and -6.04% (inactive)
[13]
  Potency: inactive
[14]
  outcome: inactive
[15]
  outcome: inactive
[16]
  Potency: inactive
[17]
  Potency: inactive
[18]
  outcome: inactive

## CC(O)CC(C)(C)O (stereo not drawn)
[1]
  outcome: inactive
[2]
  outcome: inactive
[3]
  outcome: inactive
[4]
  outcome: inactive
[5]
  Potency: inactive
[6]
  Potency: inactive
[7]
  outcome: inactive
[8]
  outcome: inactive
[9]
  Potency: inactive
[10]
  Potency: inactive
[11]
  Potency: inactive
[12]
  max response: 13.3% (inactive) and 0.19% (inactive)
[13]
  Potency: inactive
[14]
  outcome: inactive
[15]
  outcome: inactive
[16]
  Potency: inactive
[17]
  Potency: inactive
[18]
  outcome: inactive

## CN1C(=O)CC[C@H]1c1cccnc1
[19]
  outcome: inactive
[1]
  outcome: inactive
[2]
  outcome: inactive
[4]
  outcome: inactive
[5]
  Potency: inactive
[6]
  Potency: inactive
[7]
  outcome: inactive
[8]
  outcome: inactive
[9]
  Potency: inactive
[10]
  Potency: inactive
[11]
  Potency: inactive
[12]
  max response: 1.45% (inactive) and 7.43% (inactive)
[13]
  Potency: inactive
[14]
  outcome: inactive
[15]
  outcome: inactive
[16]
  Potency: inactive
[17]
  Potency: inactive
[18]
  outcome: inactive

## O=C1CCCC1
[1]
  outcome: inactive
[2]
  outcome: inactive
[3]
  outcome: inactive
[4]
  outcome: inactive
[20]
  outcome: inactive
[5]
  Potency: inactive
[6]
  Potency: inactive
[7]
  outcome: inactive
[8]
  outcome: inactive
[9]
  Potency: inactive
[10]
  Potency: inactive
[11]
  Potency: inactive
[12]
  max response: -0.988% (inactive) and 5.09% (inactive)
[13]
  Potency: inactive
[14]
  outcome: inactive
[15]
  outcome: inactive
[16]
  Potency: inactive
[17]
  Potency: inactive
[18]
  outcome: inactive

## NCCNCCN
[1]
  outcome: inactive
[2]
  outcome: inactive
[3]
  outcome: inactive
[4]
  outcome: inactive
[20]
  outcome: inactive
[5]
  Potency: inactive
[6]
  Potency: inactive
[7]
  outcome: inactive
[8]
  outcome: inactive
[9]
  Potency: inactive
[10]
  Potency: inactive
[11]
  Potency: inactive
[12]
  max response: -1.22% (inactive) and 0.475% (inactive)
[13]
  Potency: inactive
[14]
  outcome: inactive
[15]
  outcome: inactive
[16]
  Potency: inactive
[17]
  Potency: inactive
[18]
  outcome: inactive

## O=c1[nH]cnc2[nH]ncc12
[1]
  outcome: inactive
[2]
  outcome: inactive
[4]
  outcome: inactive
[5]
  Potency: inactive
[6]
  Potency: inactive
[7]
  outcome: inactive
[8]
  outcome: inactive
[9]
  Potency: inactive
[10]
  Potency: inactive
[11]
  Potency: inactive
[12]
  max response: -0.951% (inactive) and 0.0063% (inactive)
[13]
  Potency: inactive
[14]
  outcome: inactive
[15]
  outcome: inactive
[16]
  Potency: inactive
[17]
  Potency: inactive
[18]
  outcome: inactive

## CNC(=O)Oc1ccc2c(c1)[C@]1(C)CCN(C)[C@@H]1N2C
[19]
  outcome: inactive
[1]
  outcome: inactive
[2]
  outcome: inactive
[4]
  outcome: inactive
[5]
  Potency: inactive
[6]
  Potency: inactive
[7]
  outcome: inactive
[8]
  outcome: inactive
[9]
  Potency: inactive
[10]
  Potency: inactive
[11]
  Potency: inactive
[12]
  max response: 4.52% (inactive) and 8.75% (inactive)
[13]
  Potency: inactive
[14]
  outcome: inactive
[15]
  outcome: inactive
[16]
  Potency: inactive
[17]
  Potency: inactive
[18]
  outcome: inactive

## c1ccc2c(c1)Cc1ccccc1-2
[19]
  outcome: inactive
[1]
  outcome: inactive
[2]
  outcome: inactive
[3]
  outcome: inactive
[4]
  outcome: inactive
[5]
  Potency: inactive
[6]
  Potency: inactive
[7]
  outcome: inactive
[8]
  outcome: inactive
[9]
  Potency: 39.5 µM (active) and 54.9 µM (active)
[10]
  Potency: inactive
[11]
  Potency: inactive
[12]
  max response: -9.32% (inactive) and 10% (inactive)
[14]
  outcome: inactive
[15]
  outcome: inactive
[16]
  Potency: inactive
[17]
  Potency: inactive
[18]
  outcome: inactive

## O=S(=O)(O)c1ccc(N=Nc2c(O)ccc3cc(S(=O)(=O)O)ccc23)cc1
[1]
  outcome: inactive
[3]
  outcome: inactive
[4]
  outcome: inactive
[20]
  outcome: inactive
[6]
  Potency: inactive
[7]
  outcome: inactive
[9]
  Potency: inactive
[11]
  Potency: inactive
[12]
  max response: -20% (inactive)
[13]
  Potency: inactive
[14]
  outcome: inactive
[16]
  Potency: inactive
[17]
  Potency: inactive
[18]
  outcome: inactive

## CC(=O)OC1CC(C)OC(C)O1 (stereo not drawn)
[1]
  outcome: inactive
[2]
  outcome: inactive
[3]
  outcome: inactive
[4]
  outcome: inactive
[20]
  outcome: inactive
[5]
  Potency: inactive
[6]
  Potency: inactive
[7]
  outcome: inactive
[8]
  outcome: inactive
[9]
  Potency: inactive
[10]
  Potency: inactive
[11]
  Potency: inactive
[12]
  max response: 5.08% (inactive) and 9.58% (inactive)
[13]
  Potency: inactive
[14]
  outcome: inactive
[15]
  outcome: inactive
[16]
  Potency: inactive
[17]
  Potency: inactive
[18]
  outcome: inactive

## CN/C(=C\[N+](=O)[O-])NCCSCc1csc(CN(C)C)n1
[19]
  outcome: inactive
[1]
  outcome: inactive
[2]
  outcome: inactive
[4]
  outcome: inactive
[5]
  Potency: inactive
[6]
  Potency: inactive
[7]
  outcome: inactive
[8]
  outcome: inactive
[9]
  Potency: inactive
[10]
  Potency: inactive
[11]
  Potency: inactive
[12]
  max response: 2.65% (inactive) and -4.24% (inactive)
[13]
  Potency: inactive
[14]
  outcome: inactive
[15]
  outcome: inactive
[16]
  Potency: inactive
[17]
  Potency: inactive
[18]
  outcome: inactive
